# HTT prom inh: inhibits huntingtin promoter activity; Potency, µM (series often up to 57.5 µM), actives largely listed as inhibitors; HEK293 HTT promoter firefly luciferase reporter, 24 h; AID 1508623; 0.93% of 48,000 active; further: nearly all actives have a fitted effect of over 50% in size
#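 HEK293 Fluc reporter, 2,500 cells/well, 24 h pre-culture; cpds up to 57.5 uM final, 24 h 37 degrees C; Dual-Glo, 10 min RT; normalized vehicle = 0%, zero RLU = -100%.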
# NTMT1 inh: NTMT1 methyltransferase inhibition. NTMT1 MTase-Glo SAH luminescence, purified enzyme. Q9BV86. 2.5% of 59,000 active. AID 1645870. Potency, µM (highest dose often 114 µM), actives largely listed as inhibitors; further: nearly all actives have a fitted effect of over 65% in size
# Target sequence (Q9BV86 whole entry, looked up): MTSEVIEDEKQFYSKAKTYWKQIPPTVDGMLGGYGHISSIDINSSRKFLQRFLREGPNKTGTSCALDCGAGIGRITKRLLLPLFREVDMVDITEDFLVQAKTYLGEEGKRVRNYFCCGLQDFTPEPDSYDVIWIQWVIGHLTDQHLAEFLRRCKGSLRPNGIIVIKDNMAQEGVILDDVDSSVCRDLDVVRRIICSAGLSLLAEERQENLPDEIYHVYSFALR
# HTT-AS act: activates huntingtin-antisense promoter activity | HEK293 HTT-AS promoter firefly luciferase reporter, 24 h; response scale: percent change from vehicle, -100% = no light | Potency, µM (titrated, usually from 57.5 µM), hits mostly activators | 0.24% of 48,000 active | AID 1508624; further: nearly all actives have a fitted effect of over 55% in size
#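 Luminescence was read after Dual-Glo reagent and a 10 min room-temperature incubation. Values were normalized to vehicle (0% activity) and zero RLU (-100% activity). Reporter HEK293 cells had been exposed to compounds (up to 57.5 uM final) for 24 h.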
# NNMT inh: human NNMT inhibition, NTMT1 counter-screen; NNMT MTase-Glo luminescence, SAH detection; Potency, µM (series often up to 57.1 µM), most hits filed as inhibitors; 10% of 120 active; shares compounds with NTMT1 inh
# A number is an active result; 0 = inactive; ? = inconclusive; - = no result given. This is one part of a sample in which hits are shown more often than they occur. The call rests on the fitted dose curve; in most records, active means well fitted curve in the direction sought with a large enough effect; inconclusive means small, poorly fitted or top-dose-only effect, or another doubt; inactive means no such curve, though single readings can be large; an effect the other way counts as inactive or inconclusive.
SMILES,HTT prom inh,NTMT1 inh,HTT-AS act,others
COP(=S)(OC)SCN1C(=O)c2ccccc2C1=O,0,28µM,0,
COC(=O)[C@@]12OC[C@]34[C@H]([C@@H](O)[C@@H]1O)[C@@]1(C)CC(=O)C(O)=C(C)[C@@H]1C[C@H]3OC(=O)[C@H](OC(=O)/C=C(\C)C(C)C)[C@@H]24,-,0,-,
C[C@H]1CCCC=CC2C[C@H](O)C[C@@H]2[C@H](O)C=CC(=O)O1 (stereo not given in full),?,0,0,
C[C@H]1CCC[C@H](O)CCC/C=C/c2cc(O)cc(O)c2C(=O)O1,-,1.4µM,-,NNMT inh=3.5µM
CN1CCN(c2cnc3c(O)ccc(C(=O)O)c3c2)CC1,-,0,-,
Nc1ccccc1C(=O)O,0,0,0,
CC1(C)CC[C@]2(NC(=O)C(C)(F)F)CC[C@]3(C)[C@H](C(=O)C=C4[C@@]5(C)C=C(C#N)C(=O)C(C)(C)[C@@H]5CC[C@]43C)[C@@H]2C1,-,0,-,
C/C=C(\C)C(=O)N[C@@H](c1ccccc1)[C@@H](O)C(=O)O[C@H]1C[C@@]2(O)[C@@H](OC(=O)c3ccccc3)[C@@H]3[C@]4(OC(C)=O)CO[C@@H]4C[C@H](O)[C@@]3(C)C(=O)[C@H](OC(C)=O)C(=C1C)C2(C)C,-,0,-,
C=C[C@H]1CN2CCC1C[C@@H]2[C@@H](O)c1ccnc2ccccc12 (stereo not given in full),-,0,-,
COc1ccc2c(c1)/C(=C/c1cnc[nH]1)C(=O)N2,-,40µM,-,
CCOc1ccc(CCNC(=O)c2cc3ncccc3n2Cc2cccc(C)c2)cc1OCC,-,0,-,
Cc1ccc(-n2c(/C=C\c3ccc(F)c(F)c3)nc3ccccc3c2=O)c(C)c1,7.1µM,0,0,
O=C1C(I)=CC(=C(c2cc(I)c(O)c(I)c2)c2ccccc2C(=O)O)C=C1I,0,14µM,0,
COC(=O)c1ccc(O)c2ncc(N3CCN(C)CC3)cc12,-,0,-,
Cc1ccccc1-n1c(/C=C/c2ccc(O)cc2)nc2ccccc2c1=O,?,0,0,
C[C@H](N)[C@H](O)c1ccc(O)c(O)c1,0,20µM,0,
Fc1cc(F)c2c(c1)[C@H]1C=CC[C@H]1C(c1cccnc1)N2 (stereo not given in full),-,0,-,
